Assay outcomes (PubChem BioAssay)
Compounds with a hit are over-represented: about 4.3% of the library has one in this group of screens.
Giardia killer: Giardia lamblia killing; Giardia lamblia trophozoite viability; hit rate 0.15% among 340,000; activity change, % at 7.66 µM, hits read low; in the data active = activity change below about -80%; inconclusive = between about -30% and that limit;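 note: parasites exposed to compound for two days anaerobically before the ATP read; % is set by controls: 0 for no effect and ±100 for the full control effect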
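Anaerobic 48 hrs incubation at 37 deg C of 100 trophozoites/well with test compounds; ATPLite 1-Step luminescence, 15-30 min RT, reports cellular ATP as viability.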
SW480 rerep: inducers of DNA re-replication in SW480 colon cancer cells; SW480 DNA re-replication, Hoechst DNA content imaging, 48 h; Potency, µM (doses to about 46.1 µM), for inactives: top-dose re-replication activation, hits mostly activators; hit rate 1.8% among 340,000; AID 624297; note: potency is the fitted concentration of half-maximal effect; % of control where 0% means no effect; nearly all actives have a fitted effect of over 55% in size
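Readout is total intensity of Hoechst-stained nuclei, excited at 405 nm and collected at 500-530 nm. Compound treatment lasted 48 hr at 37 C in 5% CO2 before staining.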
MCF10A rerep: DNA re-replication induction in MCF 10a cells; MCF 10A DNA re-replication, Hoechst nuclear intensity, 48 h; Potency, µM (highest dose often 46.1 µM), inactives show at the highest dose activity, positive = re-replication, actives largely listed as activators; hit rate 2.9% among 350,000; note: potency is the fitted concentration of half-maximal effect; % of control where 0% means no effect; nearly all actives have a fitted effect of over 50% in size
uPA surface inh: inhibitors of cell surface uPA generation; Potency, µM (highest dose often 38.3 µM), for the others: at the highest dose activity change, negative = inhibition, hits mostly inhibitors; AID 540303; hit rate 0.31% among 330,000; cell surface uPA generation assay, qHTS; active = well fitted inhibition curve with a large enough effect; inconclusive = small, poorly fitted or top-dose-only effect; inactive = no such curve, though single readings can be large or run the other way; tested in mouse RAW 264.7 cells; note: potency is the fitted concentration of half-maximal effect; % is set by controls: 0 for no effect and ±100 for the full control effect; nearly all actives have a fitted effect of over 55% in size
The depositor's hits bear a star; ? = inconclusive; nt = no result shown; [ ] = dose if it differs, or a comment. Unless noted, calls come from the whole dose curve; as a rule, active = well fitted activation curve with a large enough effect; inconclusive = small, poorly fitted or top-dose-only effect; inactive = no such curve, though single readings can be large or run the other way.

SMILES	Giardia killer	SW480 rerep	MCF10A rerep	uPA surface inh
C/C(=N\NC(=O)c1ccc(N)cc1)C1CC1	-6	-3%	7%	-1%
CCCCCCC1(C)NC(=O)N(C(C)C(=O)Nc2ccc(N3CCOCC3)cc2)C1=O (configuration not stated)	6	3%	-2%	-5%
Cn1cnc([N+](=O)[O-])c1Sc1nc(N)nc2c1ncn2C1CC(O)C(CO)O1 (configuration not stated)	7	7.3µM*	2.1µM*	-8%
C=CS(=O)(=O)c1ccc(Oc2ccc(S(=O)(=O)C=C)cc2)cc1	2	?	3.3µM*	70%
COc1ccc(C2CC(c3ccccc3)=NN2c2ccc(N)cc2)cc1 (configuration not stated)	-11	23µM*	16µM*	-2%
CCCn1nc(C(=O)N2CC(=O)Nc3ccccc32)c2ccccc2c1=O	-4	15µM*	15µM*	-13%
Cc1ccc(NC(=O)C(=O)NCC2CCCN2S(=O)(=O)c2cccs2)cc1C (configuration not stated)	-9	-2%	24%	-1%
CC(=O)c1nn(-c2cccc(Br)c2)cc1C(=O)c1ccccc1	-10	-7%	?	3%
Cc1ccc(Cl)cc1N1CCN(S(=O)(=O)c2ccc3[nH]c(=O)ccc3c2)CC1	-19	1%	23µM*	-8%
CC1=Nc2ccccc2/C1=C\c1sc(Nc2ccc(C)cc2)nc1O	?	1.3µM*	?	-15%
O=C(Cn1cnc2c(oc3nc4c(cc32)CCCC4)c1=O)Nc1cccc(Cl)c1	14	?	18µM*	0%
CCCCC(CC)C(=O)Nc1ncc([N+](=O)[O-])s1 (configuration not stated)	-91*	-3%	?	-2%
CCc1ccc(C(=O)C(C)CN2CCCCC2)cc1 (configuration not stated)	nt	?	9%	nt
N#Cc1c(C(F)(F)F)cc(-c2ccc(Cl)cc2)[nH]c1=O	-2	?	4.6µM*	-2%
Cc1ccccc1OCC(=O)NCC(=O)OCC(=O)c1ccc(Br)cc1	-8	nt	nt	nt
CN(C)C(CNC(=O)c1cccc(S(=O)(=O)NCc2ccccc2)c1)c1ccccc1 (configuration not stated)	12	6.5µM*	?	3%
O=C(O)c1ccc(N=Nc2c(O)[nH]c3ccccc23)cc1	-18	23µM*	6%	-2%
Cn1c(=O)c(NCCc2ccccc2)c2c3c(cccc31)C(=O)c1ccccc1-2	12	18µM*	5.8µM*	4%
COc1cc(/C=N/OCC(=O)NC2CCCCC2C)ccc1OCc1ccc(Cl)cc1 (configuration not stated)	-15	-2%	16µM*	3%
O=[N+]([O-])c1ccc(Sc2cccc3cccnc23)c([N+](=O)[O-])c1	-15	24%	-1%	10µM*
CCN(CC)c1ccc(/C=N/NC(=S)NCc2ccccc2)c(O)c1	-11	16µM*	16µM*	-10%
COc1cccc(C(=O)C2CCCN(C(=O)c3cccc(C#CC(C)(C)O)c3)C2)c1 (configuration not stated)	2	0%	-1%	2%
CNC[C@H](O)c1ccc(OC(=O)C(C)(C)C)c(OC(=O)C(C)(C)C)c1	nt	-2%[20.6 µM]	2%[20.6 µM]	nt
COCCNC(=S)N/N=C(\C)c1ccc(-n2ccnc2)cc1	-9	7.1µM*	16%	nt
CN(C)/C=N/C(=S)Nc1ccc(Br)cc1F	-4	-14%	16%	-6%
SMILES	Giardia killer	SW480 rerep	MCF10A rerep	uPA surface inh
CCCOc1cccc(C(=O)Nc2ccc3c(c2)OCCO3)c1	?	-4%	9%	10µM*
COc1ccc(C2C=C3CNS(=O)(=O)C3CC2OC(=O)c2ccc(Cl)cc2)cc1 (configuration not stated)	33	nt	nt	nt
COc1ccc(CCN2C(=O)c3ccccc3NC2c2cc(Cl)c(O)c(OC)c2)cc1 (configuration not stated)	5	8.2µM*	2.6µM*	-17%
CCC(C(=O)OCC(=O)N1CCN(c2ccc(OC)cc2)CC1)c1ccccc1 (configuration not stated)	12	3%	13%	5%
CN(C(=O)CSC1=NCCS1)c1ccccc1	21	1%	8%	7%
CC1CN(C(=O)COC(=O)/C=C/c2cccc([N+](=O)[O-])c2)CC(C)O1 (configuration not stated)	-13	4%	2%	-6%
COc1cc2c(cc1OC)-c1cc(=Nc3c(C)cc(C)cc3C)n(C)c(=O)n1CC2	-9	18%	?	nt
O=C1OC(CN(Cc2ccccc2)Cc2ccccc2)CN1N=Cc1ccc([N+](=O)[O-])o1 (configuration not stated)	-94*	?	26%	6%
CCCCCCCCCNC(=O)[C@H](NC(=O)COc1ccccc1)[C@@H]1NC(C(=O)OC)C(C)(C)S1 (some centres not stated)	4	-35%	6.5µM*	?
CCN(CC)S(=O)(=O)c1ccc(N2CCOCC2)c(NC(=O)c2cccc3c(=O)c(C)c(-c4ccccc4)oc23)c1	58	0%	3.7µM*	4.5µM*
CCOC(=O)C1CCCN(S(=O)(=O)c2ccc3c4c(cccc24)C(=O)N3CC)C1 (configuration not stated)	4	7.3µM*	15%	?
